DAX1 inh-1: inhibitors of human orphan nuclear receptor DAX1 (NR0B1); P51843; HEK293 Gal4-DAX1 luciferase reporter, luminescence; inhibition, % at 6.75 µM; actives 0.99% (n = 340,000); AID 504766;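 active means inhibition above the mean over all tested compounds plus 3 SD, cut at about 4.2% in these data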;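 further: 0% = DAX1-transfected cells with DMSO and 100% = empty-vector control cells with DMSO; inhibition shows as a rise in luminescence from relieved DAX1 repression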
Target sequence (P51843 207-470 limits assumed): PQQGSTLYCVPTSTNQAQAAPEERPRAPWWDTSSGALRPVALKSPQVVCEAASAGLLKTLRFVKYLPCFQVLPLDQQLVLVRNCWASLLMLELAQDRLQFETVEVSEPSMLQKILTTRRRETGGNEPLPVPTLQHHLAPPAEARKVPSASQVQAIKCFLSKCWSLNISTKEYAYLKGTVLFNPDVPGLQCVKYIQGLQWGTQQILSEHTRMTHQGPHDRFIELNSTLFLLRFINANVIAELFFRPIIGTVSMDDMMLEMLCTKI
hcDAF-12 act: activators of H. contortus DAF-12 nuclear receptor | actives 1.4% (n = 370,000) | activation, % at 6.8 µM | AID 652067 | HEK293 hcDAF-12 lit1-tk-luc reporter, luminescence; 0% DMSO, 100% Δ7-dafachronic acid;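 active means activation above the mean of all tested compounds plus 3 SD, cut at about 5.5% in these data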;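 further: 100% = response to 3 µM Δ7-dafachronic acid high control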
DAX1 inh-2: DAX1 (NR0B1) inhibition, primary screen. HEK293T StAR-luciferase reporter, SF-1/DAX-1 repression relief. inhibition, % at 6.8 µM. actives 1.1% (n = 370,000);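 active means inhibition above the mean over all tested compounds plus 3 SD, cut at about 3.6% in these data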;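 further: 0% = DAX-1 cells with DMSO and 100% = cells lacking DAX-1 with DMSO; higher inhibition means more luminescence from relief of DAX-1 repression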
ssDAF12 agonist: activators of S. stercoralis DAF-12 nuclear receptor; HEK293 ssDAF-12/GRIP1 lit1-tk-luc reporter, luminescence; % of 3 µM dafachronic acid response; actives 1% (n = 370,000); activation, % at 6.8 µM;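 active means activation above the mean over all tested compounds plus 3 SD, cut at about 0.9% in these data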;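 further: 0% = DMSO-only wells and 100% = 3 µM delta7-dafachronic acid wells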
hgDAF-12 ag: activates the H. glycines DAF-12 receptor ligand-binding domain. actives 1.8% (n = 370,000). activation, % at 6.8 µM. HEK293 GAL4-hgDAF12 UAS-luciferase reporter, agonist luminescence; normalized to butyrate control;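 active means activation above a cutoff set at the mean of all screened compounds plus 3 SD, cut at about 10% in these data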;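 further: 0% = DMSO wells and 100% = sodium butyrate wells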
SMARCA2 activ: SMARCA2 function activation, primary screen. activation, % at 9.1 µM. MG213 cells, MMTV-luciferase reporter, dexamethasone, overnight. actives 1% (n = 370,000); in the data active means activation above about 7.8%;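 further: 0% = vehicle wells and 100% = reference activator wells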
LXRb hcDAF ctr: activates human LXR-beta, counter-screen for hcDAF-12 agonists; shares compounds with hcDAF-12 act; 3,400 tested, under 10 active; HEK293 Gal4-LXR tk-luc reporter, luminescence, 24 h; normalized: DMSO 0%, positive control 100%; activation, % at 6.8 µM;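 active means mean percent activation of the reporter above a cutoff set as the average over tested compounds plus their standard deviation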
hcDAF12 conf: hcDAF-12 agonism, confirmation assay. activation, % at 6.8 µM. AID 743032. shares compounds with hcDAF-12 act. HEK293 hcDAF-12 lit1-tk-luc reporter, luminescence; % of Δ7-dafachronic acid response. actives 61% (n = 3,400);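 active means mean activation across triplicate tests above the threshold derived from the earlier primary screen, cut at about 5.5% in these data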;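 further: 0% = DMSO only wells and 100% = 3 µM Δ7-dafachronic acid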
hgDAF12 ag: confirmation of H. glycines DAF-12 agonists; shares compounds with hgDAF-12 ag; HEK293 GAL4-hgDAF12 luciferase reporter, agonist mode; percent of butyrate response; activation, % at 6.8 µM; actives 80% (n = 3,300); AID 743050;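 active means mean activation over triplicate wells above the hit cutoff derived from the earlier primary screen, cut at about 11% in these data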;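 further: 0% = DMSO low control and 100% = 2 mM sodium butyrate high control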
LXR ag 2: counter-screen for DAF-12 agonists: agonists of human LXR-beta | activation, % at 6.8 µM | HEK293 Gal4-LXR luciferase reporter, 24 h | 3,300 tested, under 10 active | AID 743051 | shares compounds with hgDAF-12 ag;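 active means mean activation of the triplicate above a set limit carried over from the primary screen, none filed active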
* marks the source's active call; other numbers are inactive results; . = no result shown. Shown are actives, neighbours in structure and some others; about 4.8% of the full set was active somewhere.

SMILES	DAX1 inh-1	hcDAF-12 act	DAX1 inh-2	ssDAF12 agonist	hgDAF-12 ag	SMARCA2 activ	hgDAF12 ag	LXR ag 2	others
Cc1ccc(C(=O)C2CN3CCC2CC3)cc1 (stereo unspecified)	4	-2	0	-1	1	2	.	.
Cc1ccc2nc(-c3ccc(CN4CCC(n5c(=O)[nH]c6cc(Cl)ccc65)CC4)cc3)c(-c3ccccc3)nc2c1	.	-2	-3	-1	8	6	.	.
CN1C(=O)NC(=O)C(C)(C2=CCCCC2)C1=O (stereo unspecified)	3	5	3.9*	-1	22*	-1	13*	0
CCOC(=O)C1=C(C(=O)OCC)C2(c3ccccc3)c3ccccc3C1(C)N2C (stereo unspecified)	.	-3	-3	-1	-10	2	.	.
Nc1ccccc1C(=O)OCCOc1ccccc1	1	9.3*	4.3*	0	11*	3	.	.	LXRb hcDAF ctr=2;hcDAF12 conf=7.5*
COc1ccc(C(C)=O)cc1CC(C(=O)c1ccc(Br)cc1)N(C)C (stereo unspecified)	0	0	0	-1	14*	0	0	0
COC(=O)C1C(c2ccc(I)cc2)CC2CCC1N2C (stereo unspecified)	.	0	0	-1	0	-5	.	.
O=C(CN1C(=O)[C@@H](Cc2ccc(O)cc2)N=C(c2ccccc2)c2ccccc21)NC1CCCCC1	.	-1	-1	-1	-2	-3	.	.

Screening data: PubChem BioAssay, The Scripps Research Institute Molecular Screening Center
